According to PubChem BioAssay (NCATS):
Inconclusive results are not listed. Active and inactive are the calls of the source. Unless noted, calls come from the whole dose curve; as a rule, active = well fitted curve in the direction sought with a large enough effect; inconclusive = small, poorly fitted or top-dose-only effect, or another doubt; inactive = no such curve, though single readings can be large; an effect the other way counts as inactive or inconclusive.

Assays:
[1] = target: Glucocorticoid receptor (Homo sapiens) (UniProt P04150); test: qHTS assay for small molecule agonists of glucocorticoid receptor signaling (AID 588532; active = well fitted curve in the direction sought with a large enough effect in the signal ratio, with a control signal flat; the % refers to the signal ratio;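 note: 100% = dexamethasone at 0.1 µM and 0% = DMSO only wells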); conditions: HeLa MMTV-bla, beta-lactamase ratio, agonist, 18 h; stronger effect = higher value; percent of dexamethasone control, DMSO zero
Method in brief: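 Stimulation of a glucocorticoid response element-driven beta-lactamase gene was measured in HeLa cells. Responses were scaled between DMSO basal and 0.1 uM dexamethasone, then fitted for half-maximal stimulation.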

[2] = target: Glucocorticoid receptor (Homo sapiens) (UniProt P04150); test: qHTS assay for small molecule antagonists of glucocorticoid receptor signaling (AID 588533; active = well fitted inhibition curve with a large enough effect in the signal ratio, with a control signal flat, not every such curve was filed as active; the % refers to the signal ratio;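 note: cells stimulated with 2 nM dexamethasone as agonist; % is set by controls: 0 for no effect and ±100 for the full control effect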); conditions: HeLa MMTV-bla, GRE beta-lactamase ratio, antagonist mode, 18 h; series mostly up to 76.8 µM
Method in brief: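 Antagonist-mode qHTS: compound titrations added to GRE-bla HeLa cells, then dexamethasone 2 nM final; 18 h, 37 C. CCF4 FRET fluorescence normalized to dexamethasone and DMSO; IC50 from Hill fit.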

[3] = target: Peroxisome proliferator-activated receptor gamma (Homo sapiens) (UniProt P37231); test: qHTS assay for small molecule agonists of peroxisome proliferator-activated receptor gamma signaling (AID 588536; active = well fitted curve in the direction sought with a large enough effect in the signal ratio, with a control signal flat, not every such curve was filed as active; the % refers to the signal ratio;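 note: 0% = DMSO basal wells and 100% = rosiglitazone at 2 µM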); conditions: HEK293 PPARg-UAS-bla, beta-lactamase ratio, 16 h, percent of rosiglitazone response, DMSO as zero; series mostly up to 76.7 µM
Method in brief: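 PPAR-gamma-UAS-bla HEK293 cells in medium with 1% charcoal/dextran-treated FBS were exposed to compounds for 16 h at 37 C. Beta-lactamase activity was read with CCF4 substrate (405 nm excitation, 460/530 nm emission).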

[4] = target: Vitamin D3 receptor (Homo sapiens) (UniProt P11473); test: qHTS assay for small molecule antagonists of vitamin D receptor signaling (AID 588541; calls by dose curve;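 note: receptor activated by calcitriol during compound treatment; % is set by controls: 0 for no effect and ±100 for the full control effect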); conditions: HEK293T VDR-UAS-bla, beta-lactamase ratio, antagonist mode; series mostly up to 76.7 µM
Method in brief: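 VDR-UAS-bla HEK293T cells (2000/well, 2% charcoal-stripped FBS) were treated with titrated compounds plus 1-alpha,25-dihydroxyvitamin D3 (50 nM or 3 nM final) for 16 h at 37 C. CCF4 beta-lactamase fluorescence was read; Hill fits gave IC50.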

[5] = target: Vitamin D3 receptor (Homo sapiens) (UniProt P11473); test: qHTS assay for small molecule agonists of vitamin D receptor signaling (AID 588543; calls by dose curve;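 note: 0% = DMSO basal and 100% = reference agonist control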); conditions: HEK293T VDR-UAS-bla, beta-lactamase ratio, 16 h; series mostly up to 76.8 µM
Method in brief: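 Measured: β-lactamase reporter activity (CCF4, 405 nm excitation, 460/530 nm emission) in HEK293T VDR-UAS-bla cells after 16 h compound exposure at 37 °C. Normalization against 50 nM 1α,25-dihydroxyvitamin D3 and DMSO; Hill-fit EC50.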

[6] = qHTS assay for small molecule agonists of retinoid X receptor alpha signaling (AID 588544; calls by dose curve;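 for activation: 0% = DMSO basal wells and 100% = reference agonist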); conditions: HEK293T RXRa-UAS-bla, beta-lactamase reporter, 18 h; 530 nm emission
[7] = target: Retinoic acid receptor RXR-alpha (Homo sapiens) (UniProt P19793); test: as above; conditions: HEK293T RXRa-UAS-bla, beta-lactamase reporter, 18 h; series mostly up to 76.7 µM
[8] = target: Thyroid hormone receptor beta (Homo sapiens) (UniProt P10828); test: qHTS assay for small molecule agonists of thyroid hormone receptor beta signaling (AID 588545; calls by dose curve;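 note: 0% = DMSO only and 100% = 10 nM T3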); conditions: TR-UAS-bla GripTite HEK 293, beta-lactamase ratio, agonist mode, 18 h; series mostly up to 76.7 µM
Method in brief: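 Compounds were tested as agonists in TR-UAS-bla-GripTite HEK 293 cells. After 18 hrs at 37 C, CCF4 substrate was added and fluorescence read after 2 hrs at room temperature.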

[9] = qHTS assay for small molecule antagonists of retinoid X receptor alpha signaling (AID 588546; active = well fitted inhibition curve with a large enough effect in the signal ratio, with a control signal flat, not every such curve was filed as active; the % refers to the signal ratio;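 note: cells stimulated with 9-cis-retinoic acid as agonist; % is set by controls: 0 for no effect and ±100 for the full control effect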); conditions: HEK293T RXRa-UAS-bla, beta-lactamase ratio, antagonist mode; measured here: W530 green channel, cytotoxicity proxy
Method in brief: (§1)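 Beta-lactamase reporter inhibition, read as CCF4 fluorescence ratio (ex 405, em 460/530 nm) after 2 h at RT. HEK293T UAS-bla cells, 2500/well, were stimulated with 9-cis-RA at 500 or 100 nM final alongside test compound for 18 h at 37 C.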

[10] = target: Retinoic acid receptor RXR-alpha (Homo sapiens) (UniProt P19793); test: as above; conditions: HEK293T RXRa-UAS-bla, beta-lactamase ratio, antagonist mode
Method in brief: as §1

[11] = qHTS assay for small molecule activators of the nuclear factor-kappa B (NF-kB) signaling pathway (AID 651749; active = well fitted activation curve with a large enough effect in the signal ratio; the % refers to the signal ratio; note: % of control where 0% means no effect); conditions: NF-kB-bla ME-180 cells, beta-lactamase FRET ratio, 16 h; activation: stronger effect = higher value
Method in brief: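 Screening used 2,000 ME-180 reporter cells per well exposed to pinned compound (23 nL) or DMSO; after 16 hr at 37C, beta-lactamase expression under NF-kB control was assessed through FRET.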

[12] = qHTS assay for environmental chemicals that activate the Aryl hydrocarbon Receptor (AhR) signaling pathway (AID 651777); conditions: 1A2-DRE human hepatoma cells, luciferase, 24 h; activation: stronger effect = higher value; note: % of control where 0% means no effect; nearly all actives have a fitted effect of over 15% in size
Method in brief: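 Quantitative HTS in stably transfected human liver-derived cells whose luciferase gene sits downstream of the CYP1A2 promoter and dioxin response element. After 24 hr exposure at 37 C, One-Glo luminescence was measured.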

[13] = target: Peroxisome proliferator-activated receptor alpha (Homo sapiens) (UniProt Q07869); test: qHTS assay for small molecule agonists of the peroxisome proliferator-activated receptor alpha (PPARalpha) signaling pathway (AID 651778); conditions: PathHunter PPARalpha complementation, chemiluminescence, 6 h; max response: stronger effect = higher value; note: potency is the fitted concentration of half-maximal effect; for max response: % of control where 0% means no effect
Method in brief: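 Cells plated at 2,000/well and held overnight at 37 C, 5% CO2, then compound added by pin tool for 6 hr; after PathHunter detection reagent and 60 min at room temperature, chemiluminescence from enzyme complementation was read.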

[14] = qHTS assay for small molecule agonists of the antioxidant response element (ARE) signaling pathway measured by Nrf2-dependant transcriptional activity (AID 720636; active = well fitted curve in the direction sought with a large enough effect in the repeat runs; an effect the other way counts as inactive or inconclusive; note: % of control where 0% means no effect); conditions: ARE-luc HepG2, Nrf2 luciferase reporter, 16 h; series mostly up to 92.4 µM
Method in brief: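 Quantitative HTS format in HepG2 cells stably expressing an ARE-luciferase reporter; 16 hr compound treatment at 37 C, luciferase signal detected with ONE-Glo.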

[15] = qHTS assay for cell viability of HEK293 cells (AID 743288); conditions: ATP luminescence (CellTiter-Glo), 18 h; max response: stronger effect = lower value; note: % is set by controls: 0 for no effect and ±100 for the full control effect; nearly all actives have a fitted effect of over 50% in size
Method in brief: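 Luminescent ATP quantitation served as the viability read-out. Cells (parental HEK293, 2,000/well) received compounds after at least 5 h at 37 C and were exposed for 18 h before a 30 min room-temperature reagent step.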

[16] = qHTS assay for cell viability of the p53RE-bla HCT-116 cell line (AID 743292); conditions: p53RE-bla HCT-116 viability, ATP luminescence, 16 h; series mostly up to 95 µM; note: % is set by controls: 0 for no effect and ±100 for the full control effect; nearly all actives have a fitted effect of over 55% in size
Method in brief: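 Viability of compound-treated p53RE-bla HCT-116 cells is taken from ATP-dependent luciferase luminescence. Treatment lasts 16 h at 37 C after a 5 h settling period; detection follows 30 min at room temperature.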

[17] = target: Nuclear receptor subfamily 1 group I member 2 (Rattus norvegicus) (UniProt Q9R1A7); test: qHTS assay for small molecule activators of the rat pregnane X receptor (rPXR) signaling pathway (AID 651751; call rule not given here; note: 0% is about no effect); conditions: rPXR reporter cells, luciferase (One-Glo), 24 h
[18] = qHTS assay for small molecule activators of the human pregnane X receptor (PXR) signaling pathway (AID 720659; call rule not given here; note: 0% is about no effect); conditions: DPX-2 HepG2 CYP3A4-luciferase, 24 h; series mostly up to 92.3 µM
[19] = target: Estrogen receptor (Homo sapiens) (UniProt P03372); test: qHTS assay for small molecule agonists of estrogen receptor alpha signaling (AID 588514; calls by dose curve;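 note: 0% = vehicle only and 100% = reference agonist; nearly all actives have a fitted effect of over 70% in size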); conditions: ER-alpha-UAS-bla HEK293, beta-lactamase ratio, 18 h; series mostly up to 76.8 µM
Method in brief: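 Cells were plated at 5000/well, incubated 4 hrs at 37 C, dosed with compound titration series, incubated 18 hrs at 37 C, loaded with CCF4 dye for 2 hrs at RT, then fluorescence was read.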

[20] = qHTS assay for small molecule agonists of the antioxidant response element (ARE) signaling pathway measured by Nrf2-dependant transcriptional activity - cell viability counter screen (AID 720653; active = well fitted curve in the direction sought with a large enough effect in the repeat runs; an effect the other way counts as inactive or inconclusive; note: % is set by controls: 0 for no effect and ±100 for the full control effect); conditions: ARE-bla HepG2 viability, CellTiter-Glo ATP luminescence, 16 h; max response: stronger effect = lower value
Method in brief: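 ARE-bla HepG2 cells (2,000/well) rested 5 hrs at 37C/5% CO2, then exposed to compounds in DMSO for 16 hrs. Viability was read in the same wells as intracellular ATP by luminescence, 30 min at room temperature after reagent addition.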

Thyroid hormone receptor beta (Homo sapiens), sequence (P10828 whole entry, looked up): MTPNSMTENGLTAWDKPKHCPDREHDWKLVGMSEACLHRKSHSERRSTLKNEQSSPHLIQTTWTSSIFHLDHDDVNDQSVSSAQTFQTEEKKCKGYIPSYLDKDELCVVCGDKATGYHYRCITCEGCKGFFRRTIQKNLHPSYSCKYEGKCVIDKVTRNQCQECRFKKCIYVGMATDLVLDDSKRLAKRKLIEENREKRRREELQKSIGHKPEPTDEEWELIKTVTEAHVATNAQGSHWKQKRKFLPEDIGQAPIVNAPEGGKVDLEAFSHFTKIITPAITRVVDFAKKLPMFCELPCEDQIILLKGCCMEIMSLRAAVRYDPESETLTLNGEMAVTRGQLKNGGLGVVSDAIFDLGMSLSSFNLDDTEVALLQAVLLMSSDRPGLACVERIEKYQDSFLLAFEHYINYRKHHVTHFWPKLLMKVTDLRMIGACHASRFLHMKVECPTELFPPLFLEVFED
Retinoic acid receptor RXR-alpha (Homo sapiens), sequence (P19793 whole entry, looked up): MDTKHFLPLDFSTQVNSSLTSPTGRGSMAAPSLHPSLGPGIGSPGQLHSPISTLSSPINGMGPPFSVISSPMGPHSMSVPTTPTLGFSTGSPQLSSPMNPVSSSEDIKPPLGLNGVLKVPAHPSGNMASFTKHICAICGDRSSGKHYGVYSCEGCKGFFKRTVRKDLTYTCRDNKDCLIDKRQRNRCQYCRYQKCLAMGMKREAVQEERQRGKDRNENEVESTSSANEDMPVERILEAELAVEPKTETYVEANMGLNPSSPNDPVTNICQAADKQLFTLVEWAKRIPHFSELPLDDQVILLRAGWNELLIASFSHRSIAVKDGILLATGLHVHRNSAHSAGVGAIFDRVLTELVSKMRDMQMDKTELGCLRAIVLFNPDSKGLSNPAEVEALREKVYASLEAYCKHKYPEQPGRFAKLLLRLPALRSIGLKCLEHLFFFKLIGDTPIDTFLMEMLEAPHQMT
Peroxisome proliferator-activated receptor gamma (Homo sapiens), sequence (P37231 whole entry, looked up): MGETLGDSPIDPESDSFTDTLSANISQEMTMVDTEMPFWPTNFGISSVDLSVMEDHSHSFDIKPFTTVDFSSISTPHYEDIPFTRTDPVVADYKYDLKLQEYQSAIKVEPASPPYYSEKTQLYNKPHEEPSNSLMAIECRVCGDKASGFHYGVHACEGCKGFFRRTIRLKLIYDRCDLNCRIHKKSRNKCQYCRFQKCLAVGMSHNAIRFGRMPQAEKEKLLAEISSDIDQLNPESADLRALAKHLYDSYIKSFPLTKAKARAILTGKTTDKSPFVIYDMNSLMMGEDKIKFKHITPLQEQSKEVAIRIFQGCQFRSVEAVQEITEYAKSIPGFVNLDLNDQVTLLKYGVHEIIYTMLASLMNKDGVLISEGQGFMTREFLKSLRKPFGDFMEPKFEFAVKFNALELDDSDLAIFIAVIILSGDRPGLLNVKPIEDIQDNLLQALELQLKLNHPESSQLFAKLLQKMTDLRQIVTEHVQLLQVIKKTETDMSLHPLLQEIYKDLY
Glucocorticoid receptor (Homo sapiens), sequence (P04150 whole entry, looked up): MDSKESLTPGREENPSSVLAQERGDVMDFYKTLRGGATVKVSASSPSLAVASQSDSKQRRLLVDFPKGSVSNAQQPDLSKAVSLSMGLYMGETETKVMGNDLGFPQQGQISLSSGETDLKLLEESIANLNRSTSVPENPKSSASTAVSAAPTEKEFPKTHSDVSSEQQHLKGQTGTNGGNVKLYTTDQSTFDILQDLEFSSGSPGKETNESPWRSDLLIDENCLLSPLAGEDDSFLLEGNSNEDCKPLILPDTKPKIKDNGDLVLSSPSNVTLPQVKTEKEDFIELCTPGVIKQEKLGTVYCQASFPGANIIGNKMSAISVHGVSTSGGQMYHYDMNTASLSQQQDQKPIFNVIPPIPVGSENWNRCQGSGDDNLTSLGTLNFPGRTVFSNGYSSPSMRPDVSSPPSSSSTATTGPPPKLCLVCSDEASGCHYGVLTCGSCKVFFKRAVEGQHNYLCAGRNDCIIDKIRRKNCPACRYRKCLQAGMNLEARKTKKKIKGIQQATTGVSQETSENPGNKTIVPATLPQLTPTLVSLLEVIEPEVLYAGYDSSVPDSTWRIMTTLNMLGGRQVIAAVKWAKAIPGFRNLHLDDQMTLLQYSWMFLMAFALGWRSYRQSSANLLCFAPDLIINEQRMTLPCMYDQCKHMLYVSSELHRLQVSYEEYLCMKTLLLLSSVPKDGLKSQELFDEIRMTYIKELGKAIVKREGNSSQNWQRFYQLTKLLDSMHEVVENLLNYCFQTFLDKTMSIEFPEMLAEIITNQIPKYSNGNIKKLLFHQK
Nuclear receptor subfamily 1 group I member 2 (Rattus norvegicus), sequence (Q9R1A7 whole entry, looked up): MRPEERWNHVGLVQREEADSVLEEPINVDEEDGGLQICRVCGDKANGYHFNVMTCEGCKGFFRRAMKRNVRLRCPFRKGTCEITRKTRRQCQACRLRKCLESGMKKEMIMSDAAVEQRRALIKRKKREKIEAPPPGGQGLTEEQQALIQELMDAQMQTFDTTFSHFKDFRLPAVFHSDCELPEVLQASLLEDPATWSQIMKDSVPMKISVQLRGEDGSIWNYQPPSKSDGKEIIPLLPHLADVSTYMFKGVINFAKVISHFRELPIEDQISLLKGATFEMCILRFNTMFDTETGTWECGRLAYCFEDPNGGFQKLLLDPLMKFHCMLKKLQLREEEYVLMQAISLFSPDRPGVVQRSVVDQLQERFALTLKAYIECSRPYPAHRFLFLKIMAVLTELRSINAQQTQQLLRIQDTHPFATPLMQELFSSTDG
Vitamin D3 receptor (Homo sapiens), sequence (P11473 whole entry, looked up): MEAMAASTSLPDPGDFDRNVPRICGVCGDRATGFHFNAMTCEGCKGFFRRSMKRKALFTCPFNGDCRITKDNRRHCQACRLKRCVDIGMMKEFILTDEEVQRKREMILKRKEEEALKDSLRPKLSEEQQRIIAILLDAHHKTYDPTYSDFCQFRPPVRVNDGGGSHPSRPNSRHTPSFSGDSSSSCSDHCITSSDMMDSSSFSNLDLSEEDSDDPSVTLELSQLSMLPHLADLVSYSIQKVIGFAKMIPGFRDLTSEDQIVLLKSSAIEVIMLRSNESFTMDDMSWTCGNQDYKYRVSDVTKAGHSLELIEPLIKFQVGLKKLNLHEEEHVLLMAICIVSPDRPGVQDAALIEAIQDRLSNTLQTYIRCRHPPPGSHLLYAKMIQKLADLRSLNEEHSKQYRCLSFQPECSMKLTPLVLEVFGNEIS
Peroxisome proliferator-activated receptor alpha (Homo sapiens), sequence (Q07869 whole entry, looked up): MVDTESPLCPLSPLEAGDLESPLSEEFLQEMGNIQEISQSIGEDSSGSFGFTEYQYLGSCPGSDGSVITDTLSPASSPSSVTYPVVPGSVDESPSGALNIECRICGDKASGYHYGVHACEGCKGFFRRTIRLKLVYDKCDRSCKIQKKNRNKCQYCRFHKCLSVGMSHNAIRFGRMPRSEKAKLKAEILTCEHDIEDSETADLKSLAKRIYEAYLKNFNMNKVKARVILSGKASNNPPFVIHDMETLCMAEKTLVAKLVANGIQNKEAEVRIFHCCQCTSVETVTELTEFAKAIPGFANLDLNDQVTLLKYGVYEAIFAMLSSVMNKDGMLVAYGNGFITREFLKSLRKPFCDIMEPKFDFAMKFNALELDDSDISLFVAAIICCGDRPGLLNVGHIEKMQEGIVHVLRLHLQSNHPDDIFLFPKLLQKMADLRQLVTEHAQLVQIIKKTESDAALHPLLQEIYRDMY
Estrogen receptor (Homo sapiens), sequence (P03372 whole entry, looked up): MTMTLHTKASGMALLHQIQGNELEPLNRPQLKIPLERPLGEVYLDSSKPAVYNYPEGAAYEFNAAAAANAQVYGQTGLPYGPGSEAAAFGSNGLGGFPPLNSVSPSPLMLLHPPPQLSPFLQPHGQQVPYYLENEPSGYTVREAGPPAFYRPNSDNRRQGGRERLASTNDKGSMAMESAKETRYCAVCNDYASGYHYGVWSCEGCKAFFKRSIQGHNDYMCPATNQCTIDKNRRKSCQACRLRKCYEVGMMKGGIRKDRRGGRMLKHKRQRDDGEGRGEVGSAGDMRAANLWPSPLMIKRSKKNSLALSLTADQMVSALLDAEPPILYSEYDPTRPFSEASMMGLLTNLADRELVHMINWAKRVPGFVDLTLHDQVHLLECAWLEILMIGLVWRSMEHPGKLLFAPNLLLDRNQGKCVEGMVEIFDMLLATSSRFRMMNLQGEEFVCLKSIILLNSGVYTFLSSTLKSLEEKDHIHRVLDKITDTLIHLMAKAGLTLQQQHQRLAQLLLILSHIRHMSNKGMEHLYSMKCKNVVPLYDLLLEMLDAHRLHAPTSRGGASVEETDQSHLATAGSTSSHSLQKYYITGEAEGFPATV

CN(C)CCOCCN(C)C
activation [1]: 11.4% (inactive)
Potency [2]: inactive
outcome [3]: inactive
Potency [4]: inactive
outcome [5]: inactive
max response [6]: 1.75%
Potency [7]: inactive
Potency [8]: inactive
max response [9]: -5.51%
max response [10]: -8.75% (inactive)
activation [11]: 0.657% (inactive)
activation [12]: -2.36% (inactive)
max response [13]: -0.21% (inactive)
Potency [14]: inactive
max response [15]: -5.76% (inactive)
Potency [16]: inactive
max response [17]: 0.876% (inactive)
outcome [18]: inactive

Brc1ccc(Br)c(Br)c1
Potency [19]: inactive
outcome [3]: inactive
Potency [4]: inactive
outcome [5]: inactive
max response [6]: 0.274%
Potency [7]: inactive
Potency [8]: inactive
max response [9]: -16.3%
max response [10]: -14.6% (inactive)
activation [11]: -0.374% (inactive)
activation [12]: 2.73% (inactive)
Potency [14]: inactive
max response [20]: -18% (inactive)
Potency [16]: inactive
max response [17]: -1.74% (inactive)
outcome [18]: inactive

C[Si](C)(Cl)[Si](C)(C)Cl
outcome [3]: inactive
Potency [4]: inactive
outcome [5]: inactive
max response [6]: -0.475%
Potency [7]: inactive
Potency [8]: inactive
max response [9]: -27.8%
max response [10]: -15.7% (inactive)
activation [11]: -1.24% (inactive)
activation [12]: -0.723% (inactive)
max response [13]: 1.76% (inactive)
Potency [14]: inactive
max response [20]: -9.32% (inactive)
max response [15]: -5.72% (inactive)
Potency [16]: inactive
max response [17]: -0.179% (inactive)
outcome [18]: inactive

O=C1NC(=O)C(Cc2ccc(OCCN3COc4ccccc4C3=O)cc2)S1 (stereo not drawn)
activation [1]: 5.15% (inactive)
Potency [2]: inactive
Potency [8]: inactive
max response [9]: 33.2%
max response [10]: -11.1% (inactive)
activation [11]: 0.424% (inactive)
activation [12]: 13.4% (inactive)
Potency [13]: 17.8 µM (active)
max response [20]: -6.38% (inactive)
max response [15]: -10.2% (inactive)
Potency [16]: inactive
max response [17]: 1.08% (inactive)

CCCCC/C=C\C/C=C\CCCCCCCC(=O)OC
Potency [19]: inactive
max response [6]: -7.14%
Potency [7]: inactive
Potency [8]: inactive
max response [9]: 7.06%
max response [10]: -5.56% (inactive)
activation [11]: -0.453% (inactive)
activation [12]: 1.77% (inactive)
max response [13]: -0.289% (inactive)
Potency [14]: inactive
Potency [16]: inactive
max response [17]: -0.654% (inactive)
outcome [18]: inactive

CC(COCC(C)OC(=O)c1ccccc1)OC(=O)c1ccccc1 (stereo not drawn)
activation [1]: 5.58% (inactive)
Potency [2]: inactive
outcome [3]: inactive
Potency [4]: inactive
outcome [5]: inactive
Potency [8]: inactive
max response [9]: -1.17%
max response [10]: -22% (inactive)
activation [12]: 1.91% (inactive)
max response [13]: 0.577% (inactive)
Potency [14]: inactive
max response [20]: -9.83% (inactive)
max response [15]: -11.6% (inactive)
Potency [16]: inactive
outcome [18]: inactive

CO[Si](CCCOCC1CO1)(OC)OC (stereo not drawn)
activation [1]: -3.61% (inactive)
Potency [2]: inactive
outcome [3]: inactive
Potency [4]: inactive
outcome [5]: inactive
max response [6]: -16.2%
Potency [7]: inactive
Potency [8]: inactive
max response [9]: -4.61%
max response [10]: -3% (inactive)
activation [11]: -2.38% (inactive)
activation [12]: -0.88% (inactive)
Potency [13]: 39.8 µM (active)
Potency [14]: inactive
max response [20]: -2.05% (inactive)
max response [15]: -2.39% (inactive)
Potency [16]: inactive
